Experimental data published in PubChem BioAssay AID652054 (National Center for Advancing Translational Sciences (NCATS), 2013).
Out of some 360,000 compounds screened, about 9,100 (2.5%) were called active. Roughly 4% stayed inconclusive and do not appear here. What follows is part of a selection rich in actives, with near analogues and random picks from the rest. Unmarked numbers belong to inactive results. Rule as the data show it: active = max response below about -50%; inconclusive = no clear call, values can overlap the other calls; inactive = above that.

The compounds below were run against D(3) dopamine receptor (Homo sapiens) (UniProt P35462) (assay: qHTS of D3 Dopamine Receptor Antagonist: qHTS). Settings: D3R cells, DiscoveRx beta-arrestin luminescence, antagonist mode; stronger effect = lower value.
D(3) dopamine receptor (Homo sapiens), sequence (P35462 whole entry, looked up): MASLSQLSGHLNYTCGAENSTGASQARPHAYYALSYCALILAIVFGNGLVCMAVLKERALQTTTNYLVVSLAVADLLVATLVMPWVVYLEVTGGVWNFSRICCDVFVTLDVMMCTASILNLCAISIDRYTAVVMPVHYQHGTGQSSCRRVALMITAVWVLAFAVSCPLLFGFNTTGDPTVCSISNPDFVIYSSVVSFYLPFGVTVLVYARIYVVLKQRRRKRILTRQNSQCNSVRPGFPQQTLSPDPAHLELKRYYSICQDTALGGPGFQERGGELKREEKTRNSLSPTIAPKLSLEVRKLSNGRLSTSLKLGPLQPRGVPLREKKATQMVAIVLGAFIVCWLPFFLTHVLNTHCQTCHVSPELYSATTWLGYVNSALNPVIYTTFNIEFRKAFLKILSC
Excerpt: D3 DARs represent a very important target for the treatment of several neuropsychiatric disorders. Indeed, one of the most promising therapeutic applications for the D3 DAR is in the area of addiction and related disorders. […] These findings have been observed with a number of addictive substances including cocaine, amphetamine, nicotine, and alcohol. […] Antagonism of the D3 DAR may also be therapeutic in the treatment of schizophrenia or psychosis. […] Since the D3 DAR is expressed in areas of the CNS associated with the control of mood and emotion, it has been hypothesized that selective antagonism of the D3 DAR may be effective in treating psychosis without inducing the motor side effects typically seen with D2 DAR antagonists.
This part of the project aims to discover novel antagonist.
NIH Chemical Genomics Center [NCGC]
NIH Molecular Libraries Probe Centers Network [MLPCN]
Assay Submitter (PI): David Sibley, NINDS
Freshly passaged cells are plated in 1536 well white, solid bottom plates at a density of 1500 cells/well in 3microl of complete media. After an overnight incubation at 37 degrees C in 5% CO2, cells are loaded with 23nl of test compound from the compound library (as well as dopamine controls) using a 1536 pintool and incubated at 37 degrees C for 90 minutes. Two microliters of DiscoveRx reagent is then added to all cells, and they are incubated for an additional 30 - 60 minutes at room temperature. Following incubation, luminescence is measured on a ViewLux CCD-based luminometer reader using a 20 sec exposure time.
% is scaled to controls: 0 for no effect and ±100 for the full control effect.

Point of comparison: `Cc1c(-c2ccccc2)n[nH]c1C(=O)N=Nc1c(O)[nH]c2ccccc12`, max response, negative = inhibition 32.7%. Against it:
- Cc1ccc(CCC(=O)Nc2ncc(Cc3cc(Cl)ccc3Cl)s2)o1 — lower, -12.7%
- CN(C)CCOC1c2ccccc2-c2ccccc21 — lower, -17.2%
- CN(C)CCOC(=O)C(c1ccccc1)C1(O)CCCC1 (stereo not drawn) — lower, -12.5%
- COCCNc1ncnc2c1ncn2[C@H]1CN(Cc2ccc(OC)cc2)C[C@@H](CO)O1 — lower, 6.87%
- Cc1cc(C)n2c(NCc3ccccc3)c(CC(C)C)nc2n1 — lower, 5.03%
- Cc1ccc(CN(C)C[C@@H]2OCc3cnnn3CCCC(=O)N([C@@H](C)CO)C[C@H]2C)cc1 — lower, -25.2%
- CC(CNc1ccc([N+](=O)[O-])cc1)NC(=O)c1ccccc1Br (stereo not drawn) — lower, 3.2%
- O=C(NCCNc1ccc([N+](=O)[O-])cc1Cl)c1ccccc1F — lower, -0.899%
- CC(C)Oc1ccc(CN2CCC2(C)C(=O)NCc2ccc(C(F)(F)F)cc2)cc1 (stereo not drawn) — lower, 30.5%
- CC(OC(=O)c1cccc(S(=O)(=O)N2CCOCC2)c1)C(=O)NCC1CCCCC1 (stereo not drawn) — lower, -12.6%
- CCCCC[C@H](C)N1C[C@@H](COCc2ccccc2)Oc2cc(N3CCC[C@@H]3CO)ccc2S1(=O)=O — lower, 8.76%
- CCCNC(=O)C1(C)CCN(C(=O)c2ccc(F)cc2Cl)C1 (stereo not drawn) — lower, 1.43%
- COc1ccc(NC(=O)C2(C)Cc3c(-c4cccc(NC(C)=O)c4)ccnc3O2)cc1OC (stereo not drawn) — lower, 17.2%
- COC(=O)[C@H]1C[C@H](OC(=O)NCc2ccccc2)[C@@]2(O)CN(S(=O)(=O)c3ccc(C)cc3)CC2[C@H]1C(=O)OC (stereo partly drawn) — lower, -0.452%
- CC=CCn1c(SCCCc2ccccc2)nc2c1c(=O)[nH]c(=O)n2C — higher, 41.3%
- Oc1[nH]c2ccccc2c1N=Nc1c(F)c(F)c(F)c(F)c1F — lower, 17.9%
- CCc1nc2ccc(C(=O)N(C)Cc3ccco3)cn2c1N(C)C(=O)Cc1ccccc1 — lower, 3.24%
- C[C@@H]1CN([C@@H](C)CO)C(=O)CCCn2nncc2CO[C@@H]1CN(C)S(=O)(=O)c1ccc(-c2ccccc2)cc1 — lower, -4.97%
- Cc1cccc(-c2cnc(C(O)c3cc(C)cc(C)c3)[nH]2)c1 (stereo not drawn) — lower, 0%
- COc1cccc(C(O)c2ncc(-c3ccc4ccccc4c3)[nH]2)c1 (stereo not drawn) — higher, 38.7%
- CC(=O)Nc1cc(-c2ccc(N3CCN(C)CC3)cc2)cn2c(-c3ccc(F)cc3)cnc12 — lower, -13.9%
- CNc1cnc(-c2cc(OC)c(OC)c(OC)c2)cn1 — lower, 1.16%
- O=C(NCCN1CCOCC1)C1CCN(S(=O)(=O)c2ccccc2)CC1 — lower, 31.8%
- CC(C)Nc1nc(NCCOc2ccccc2Cl)c2sccc2n1 — lower, 0%
- C[C@@H]1CN([C@@H](C)CO)C(=O)c2cc(NS(C)(=O)=O)ccc2O[C@@H](C)CCCCO[C@H]1CN(C)C(=O)Nc1ccc2c(c1)OCO2 — lower, -18.4%
- COCC1CCN(C(=O)C2CCC(=O)N(Cc3cccc(C(F)(F)F)c3)C2)CC1 (stereo not drawn) — lower, -5.12%
- CN(C)C(=O)c1cccn(Cc2cccc(C(F)(F)F)c2)c1=O — lower, 22.1%
- Cc1cccc(NC(=S)NCc2ccc3[nH]c4c(c3c2)CCCC4)c1 — lower, -3.36%
- Cc1cccc(C(=O)NC(=S)N(C)C2CCCCC2)c1 — lower, -4.93%
- CC(=O)Nc1cccc(-c2ccnc3c2CC(C)(C(=O)NCc2ccccc2)O3)c1 (stereo not drawn) — lower, 0%
- Cc1ccc(CC2(C)C(=O)Nc3ccc(OC(F)(F)F)cc32)cc1 (stereo not drawn) — lower, 0.0703%
- S=C(NCCc1ccccc1)N1CCn2cccc2C1c1ccncc1 (stereo not drawn) — lower, 6.2%
- CC1CSc2nnc(CCc3ccccc3)n21 (stereo not drawn) — lower, -21.1%
- CCCCN(C=O)c1c(CC)nc2c(OCCC3CCCCC3)cccn12 — lower, -10.7%
- COc1ccc(C(O)c2nc(-c3ccc4c(c3)OCO4)cs2)cc1 (stereo not drawn) — lower, 4.32%
- O=C(C[n+]1cc(-c2ccc(Cl)c(Cl)c2)n2c1CCC2)c1cccs1 — lower, -18.5%
- Cc1ccc(C(=O)C[n+]2cc(-c3ccccc3)n3c2CCCCC3)cc1 — lower, -4.64%
- O=CNc1cc(-c2ccc(C(=O)N3CCOCC3)cc2)cn2c(-c3ccc(F)cc3)cnc12 — lower, -24.2%
- CC(Nc1nc(N2CCOCC2)nc2ccccc12)c1ccccc1 (stereo not drawn) — lower, -1.04%
- CC(Nc1nc(N2CCN(CCO)CC2)nc2ccccc12)c1ccccc1 (stereo not drawn) — lower, 0%
- CC1(C(=O)Nc2cccnc2)Cc2c(-c3ccccc3)ccnc2O1 (stereo not drawn) — lower, 25.1%
- CC1(C(=O)NS(=O)(=O)c2cccs2)CCN1C(=O)Cc1ccc(-c2ccccc2)cc1 (stereo not drawn) — lower, 15.7%
- Cc1cc(OCC(=O)Nc2nccs2)c2c(C)c(C)c(=O)oc2c1 — higher, 52.2%
- COc1ccc(/C(C)=N\NC(=O)c2ccc(-c3ccccc3)cc2)c(F)c1 — lower, -25.6%
- CNC(=O)C(NC(=O)c1ccccc1)=C(C)C — lower, 0.178%

`Cc1ccc(Cc2cnc(N)s2)o1` was tested, and the max response, negative = inhibition was -53.2% (active).
`Cc1ccccc1C(OCCN(C)C)C1CCCCC1` (stereo not drawn) was tested, and the max response, negative = inhibition was -100% (active).
With `O=C(NCCNc1ccc([N+](=O)[O-])cc1)c1cccc2c(Br)cccc12` the max response, negative = inhibition was -58.2% (active).
For `COc1cccc2c1C(=O)c1c(O)c3c(c(O)c1C2=O)CC(O)(C(C)=NNC(=O)c1ccc(Cl)c(Cl)c1)CC3OC1CC(N)C(O)C(C)O1` (stereo not drawn), the max response, negative = inhibition was -50.5% (active).
For `O=C(CCN1CCCCC1)N=Nc1c(O)[nH]c2ccccc12`, the max response, negative = inhibition was -96.3% (active).
In the case of `Cc1cccc(-c2cnc(C(O)c3ccc4ccccc4c3)[nH]2)c1` (stereo not drawn), the max response, negative = inhibition is reported as -81.3% (active).
In the case of `COC(=O)Cc1c(O)ccn(Cc2cccc(C(F)(F)F)c2)c1=O`, the max response, negative = inhibition is reported as -71.6% (active).
With `Cc1cccc(NC(=S)NCCN(C2CCCCC2)C2CCCC2)c1` the max response, negative = inhibition was -65.7% (active).
For `c1ccc(CCC2=NCCn3cccc32)cc1`, the max response, negative = inhibition was -55.5% (active).
With `Cc1ccc(-c2c[n+](CC(=O)Nc3ccccc3)c3n2CCC3)cc1` the max response, negative = inhibition was -65.6% (active).
In the case of `CC(Nc1nc(N2CCCC2)nc2ccccc12)c1ccccc1` (stereo not drawn), the max response, negative = inhibition is reported as -74.8% (active).
For `CC(C)=C(NC(=O)c1ccccc1)C(=O)N/N=C(\C)c1ccccc1O`, the max response, negative = inhibition was -73.8% (active).
